Assay [1] is described as follows: NCI Yeast Anticancer Drug Screen. Data for the rad50 strain (AID 155).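 Also: 0% = growth of vehicle-only cultures of the same strain.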 The note with it: S. cerevisiae rad50 strain growth inhibition; at 50.0 µM; stronger effect = higher value. The method in brief: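 Readout: growth inhibition relative to vehicle-treated cultures. Compound exposure was carried out in a genetically defined yeast strain deficient in DNA damage repair.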
Assay [2] in a line: NCI Yeast Anticancer Drug Screen. Data for the mec2-1 strain (AID 157). The settings on record: S. cerevisiae mec2-1 strain, at 50.0 µM, stronger effect = higher value. The method in brief: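 mec2-1 yeast strain, carrying an alteration in DNA damage repair or cell cycle control, was exposed to compounds; growth inhibition was measured relative to vehicle-treated controls.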
Assay [3] can be described thus: NCI Yeast Anticancer Drug Screen. Data for the sgs1 mgt1 strain (AID 161).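 Also: 0% = growth of cultures given vehicle only.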 The settings on record: S. cerevisiae sgs1 mgt1 strain, at 50.0 µM, stronger effect = higher value. The method in brief:
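This yeast growth screen uses a strain with defined DNA-repair lesions; compound-treated growth is compared with vehicle-treated growth.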

Assay [4] is described as follows: NCI Yeast Anticancer Drug Screen. Data for the cln2 rad14 strain (AID 165).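 Also: 0% = growth equal to vehicle treated cultures.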 The note with it: S. cerevisiae cln2 rad14 strain, at 50.0 µM, stronger effect = higher value. The method in brief:
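Yeast carrying cln2 and rad14 alterations (cell cycle control and DNA damage repair) were exposed to compounds. Growth inhibition was measured against vehicle-treated controls.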

Assay [5] in a line: NCI Yeast Anticancer Drug Screen. Data for the bub3 strain (AID 167). The settings on record: S. cerevisiae bub3 mutant strain, at 50.0 µM, stronger effect = higher value. The method in brief:
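Readout: yeast growth inhibition, expressed relative to vehicle-only wells. The test organism is a mutant strain from a panel with lesions in DNA repair or checkpoint genes.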

The nature of assay [6]: NCI Yeast Anticancer Drug Screen. Data for the mlh1 rad18 strain (AID 175). The settings on record: S. cerevisiae mlh1 rad18 strain growth inhibition; at 50.0 µM; stronger effect = higher value. The method in brief:
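Growth inhibition of the yeast strain was measured after compound exposure and expressed relative to vehicle-treated controls. The strain carries defined defects in DNA damage repair.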

The panel holds about 79,000 compounds, 15% with a hit somewhere; the sample as a whole holds those more often. Values without a mark were called inactive. The source made the active and inactive calls. Rule as the data show it: active = growth inhibition above about 70%; inactive = the rest.

As for `Nc1ncnc2c1sc(=S)n2-c1ccccc1`, the growth inhibition was -5.3% in assay [1]; 4.55% in assay [2]; 13% in assay [3]; -1% in assay [4]; -12.7% in assay [5]; -10.9% in assay [6].
Turning to `O=C(O)CC1CC(=O)OC1(c1ccccc1)c1ccccc1` (centres undefined), the growth inhibition in assay [1] is 18%; in assay [2], 11.6%; in assay [3] it was 20.9%; in assay [4] it was 2.8%; in assay [5], 8.15%; in assay [6], 6.45%.
As to `Cc1cc(C)nc(NC(=O)c2cc(C(=O)O)c(C(=O)Nc3cc(C)cc(C)n3)cc2C(=O)O)c1`, the growth inhibition was -20.3% in assay [1]; -3.1% in assay [2]; -18.8% in assay [3]; -27.6% in assay [4]; 3.25% in assay [5]; -23.9% in assay [6].
As to `CN1c2ccccc2N(C(=O)c2ccc([N+](=O)[O-])cc2)C(CC(=O)O)c2cccn21` (centres undefined), the growth inhibition in assay [1] was 2.6%; in assay [2], -30.9%; in assay [3], -15.8%; in assay [4], 4.6%; in assay [5], -16.3%; in assay [6], 3%.
With `Cc1nnc2n1N=C(c1ccc(O)c(O)c1O)CS2`, the growth inhibition was 2.9% in assay [1]; -3.15% in assay [2]; -4.7% in assay [3]; 7.4% in assay [4]; 1.75% in assay [5]; -6.1% in assay [6].
With `O=C1C(O)=C(c2ccccc2)C(=O)N1c1ccccc1`, the growth inhibition in assay [1] was -25.2%; in assay [2] it was -9.05%; in assay [3], -11.7%; in assay [4], -62.5%; in assay [5], 6.65%; in assay [6], 9.5%.
On to `OC1(Cc2ccccn2)CCCc2ccccc21` (centres undefined), for which the growth inhibition was 7.5% in assay [1]; 9.55% in assay [2]; -1.95% in assay [3]; -15.3% in assay [4]; -8.45% in assay [5]; 4.95% in assay [6].
`C/C=C\C(=O)OCC(C)COC(=O)/C=C/C` (centres undefined): the growth inhibition in assay [1] is 21.7%; in assay [2], 15.9%; in assay [3] it was 4.9%; in assay [4] it was 9.4%; in assay [5], 2.65%; in assay [6], 6.65%.
As for `COc1ccc(NC(=O)Nc2cc(C(F)(F)F)ccc2Cl)cc1`, the growth inhibition in assay [1] is 14.6%; in assay [2] it was 16.6%; in assay [3], 5.9%; in assay [4], -26.1%; in assay [5], 2.5%; in assay [6], -9.65%.
As for `O=C1C2CCCC2C1(c1ccccc1)c1ccccc1` (centres undefined), the growth inhibition in assay [1] is -7.25%; in assay [2], 38.6%; in assay [3] it was 64.2%; in assay [4] it was -36.4%; in assay [5], 49.9%; in assay [6], 10.8%.
`Cc1cc2nc3ccc(O)cc3[n+](C)c2cc1N`: the growth inhibition in assay [1] is 57.7%; in assay [2] it was 28.6%; in assay [3], 31.6%; in assay [4] it was 31.1%; in assay [5], 15.9%; in assay [6], 26.3%.
In the case of `CCOC(=O)[C@H]1C(CC)=NOC1C` (some centres undefined), the growth inhibition in assay [1] was 9.95%; in assay [2] it was 13.2%; in assay [3] it was 2.9%; in assay [4] it was -27.5%; in assay [5], 4.25%; in assay [6] it was 2.4%.
In the case of `CCCCCc1ccc(C)cc1OC(C)=O`, the growth inhibition is 14.1% in assay [1]; -1.4% in assay [2]; 8.85% in assay [3]; -14.1% in assay [4]; -2.75% in assay [5]; 0.5% in assay [6].
Regarding `CC1(c2cccc[n+]2Cc2ccc(Cl)c(Cl)c2)OCCO1`, the growth inhibition in assay [1] is 6.7%; in assay [2], 1.65%; in assay [3], 0.2%; in assay [4], -18.3%; in assay [5], -2.2%; in assay [6], 14.2%.
Regarding `O=C1NC(=S)S/C1=C\c1ccncc1`, the growth inhibition in assay [1] is 12.4%; in assay [2], -7.4%; in assay [3], -10.4%; in assay [4], 0.9%; in assay [5], 0.05%; in assay [6], -19.1%.
For `[N-]=[N+]=Nc1cc(=O)n(-c2ccccc2)c(=O)n1-c1ccccc1`, the growth inhibition was 9.5% in assay [1]; 8.75% in assay [2]; 13.3% in assay [3]; 21.6% in assay [4]; 10.3% in assay [5]; 32.2% in assay [6].
With `O=C(O)C1CCC(=O)N1Cc1ccccc1` (centres undefined), the growth inhibition is 1.35% in assay [1]; -5.5% in assay [2]; -7.75% in assay [3]; -18% in assay [4]; -7.05% in assay [5]; -8.35% in assay [6].
For `CCOC(=O)C(=O)Cc1ccccn1`, the growth inhibition was -0.7% in assay [1]; -6.55% in assay [2]; -6.5% in assay [3]; -16.3% in assay [4]; 8.85% in assay [5]; -13.2% in assay [6].
In the case of `CC(C)(C)OC(=O)Cc1ccc2c(ccn2Cc2ccccc2)c1`, the growth inhibition is -26.2% in assay [1]; -29.6% in assay [2]; -10.9% in assay [3]; -22.1% in assay [4]; 4.65% in assay [5]; -20% in assay [6].
As for `CC(=O)[C@H]1CC[C@H]2[C@@H]3CC(=O)C4=CC(=O)CC[C@]4(C)[C@H]3C(=O)C[C@]12C`, the growth inhibition in assay [1] was 11.3%; in assay [2], -12.2%; in assay [3], 11.2%; in assay [4], -25.6%; in assay [5], 0.45%; in assay [6] it was -4.9%.
For `c1ccc(C2=C(c3ccccn3)N=c3ccccc3=c3ccccc3=N2)nc1`, the growth inhibition in assay [1] was 2.4%; in assay [2] it was 14.2%; in assay [3] it was -1.15%; in assay [4] it was -48.6%; in assay [5] it was 3.65%; in assay [6], -8.9%.
As to `NC(=O)CCCC(=O)c1cccc([N+](=O)[O-])c1`, the growth inhibition was -14.2% in assay [1]; 2.2% in assay [2]; -16.9% in assay [3]; -42.9% in assay [4]; -1.25% in assay [5]; -25.4% in assay [6].
`COc1ccc(N2C(=O)C3c4[nH]c5ccccc5c4C4CCCCC4C3C2=O)cc1` (centres undefined): the growth inhibition in assay [1] is -3.4%; in assay [2] it was 5.1%; in assay [3], -7.15%; in assay [4], 9.95%; in assay [5] it was -1.05%; in assay [6] it was -6.05%.
For the compound `CCCCCCCCCCCOCCC1C(C(C)OCCN2CCCC2)OC2OC(C)(C)OC21` (centres undefined), the growth inhibition in assay [1] is 91.5% (active); in assay [2], 92.8% (active); in assay [3], 90.5% (active); in assay [4], 90.4% (active); in assay [5] it was 88.2% (active); in assay [6] it was 89% (active).
As to `C=CCCNC(=S)S`, the growth inhibition was -1.15% in assay [1]; 11.7% in assay [2]; 6.1% in assay [3]; -2.9% in assay [4]; 4% in assay [5]; -3.4% in assay [6].
Consider `COc1ccc(/C=C2/C[N+](C)(C)C/C(=C/c3ccc(OC)cc3)C2=O)cc1`, for which the growth inhibition in assay [1] is 10.3%; in assay [2], 11.8%; in assay [3] it was -7.15%; in assay [4], 6.15%; in assay [5] it was 16.4%; in assay [6], -2.25%.
Regarding `NC1=NS(=O)(=O)c2ccccc21`, the growth inhibition in assay [1] is 14.8%; in assay [2], -11.7%; in assay [3], 3.1%; in assay [4] it was -48.7%; in assay [5] it was -1.35%; in assay [6], -1.55%.
In the case of `O=Nc1ccc(Cl)cc1`, the growth inhibition is -7.1% in assay [1]; 28.9% in assay [2]; -10.3% in assay [3]; 7.15% in assay [4]; 14.9% in assay [5]; 8.45% in assay [6].
As for `CC(=O)NNc1nc(C)c(C(=O)NNC(=O)C(=O)Nc2ccc([N+](=O)[O-])cc2[N+](=O)[O-])s1`, the growth inhibition was 6.45% in assay [1]; -5.65% in assay [2]; -30.9% in assay [3]; 32.9% in assay [4]; 24.1% in assay [5]; 14.8% in assay [6].
In the case of `Nc1nc(NCCO)c(N=O)c(=O)[nH]1`, the growth inhibition in assay [1] was 5.1%; in assay [2], -4.1%; in assay [3] it was -2.3%; in assay [4], 13.4%; in assay [5], 10.1%; in assay [6] it was 13.4%.
Consider `NC(=O)c1csc(C2OC(CO)CC2O)n1` (centres undefined), for which the growth inhibition is 4.55% in assay [1]; -2.95% in assay [2]; -2.45% in assay [3]; -6% in assay [4]; 0.2% in assay [5]; -2.1% in assay [6].
In the case of `CC(=O)OCC1OC(OC(C)=O)C(NC(=S)N(C)N=O)C(OC(C)=O)C1OC(C)=O` (centres undefined), the growth inhibition was 0.65% in assay [1]; -8.4% in assay [2]; -16.9% in assay [3]; 12.4% in assay [4]; -19.3% in assay [5]; -40.3% in assay [6].
Turning to `Cc1cc(=O)c2ccccc2n1CCCCCCCCCCn1c(C)cc(=O)c2ccccc21`, the growth inhibition in assay [1] is -12.1%; in assay [2] it was -0.25%; in assay [3], -17%; in assay [4], -21.9%; in assay [5], -26.6%; in assay [6], 26.4%.
Regarding `C=CCC1C(=O)NN=C1C` (centres undefined), the growth inhibition in assay [1] is 5.05%; in assay [2] it was -12.1%; in assay [3], -10.7%; in assay [4] it was -22.5%; in assay [5], -5.5%; in assay [6] it was 2.45%.
With `COc1ccc(-c2cc(-c3cc(C)cc(Br)c3O)no2)cc1`, the growth inhibition in assay [1] is -6.55%; in assay [2] it was -13.3%; in assay [3], -10.8%; in assay [4], -3.2%; in assay [5], -4.4%; in assay [6], 14.3%.
Take `N#CCCc1ccnc2ccccc12`: the growth inhibition in assay [1] was 1.7%; in assay [2] it was -6.4%; in assay [3] it was 1.25%; in assay [4], -43%; in assay [5] it was -3.8%; in assay [6] it was -14.8%.
Regarding `CCN(CC)C(=O)Sc1ccc(SC(=O)N(CC)CC)cc1`, the growth inhibition is -5% in assay [1]; 12.6% in assay [2]; -2.05% in assay [3]; -5.65% in assay [4]; -3.3% in assay [5]; -6.4% in assay [6].
With `O=c1[nH]c2cc([N+](=O)[O-])ccc2c2ccc(Cl)cc12`, the growth inhibition is 57.4% in assay [1]; 0% in assay [2]; 4.85% in assay [3]; 2.75% in assay [4]; 6.5% in assay [5]; 27.6% in assay [6].
`[N-]=[N+]=Nc1ccc(-c2nc(N)nc(N)n2)cc1`: the growth inhibition in assay [1] is 11.8%; in assay [2] it was 0.35%; in assay [3], -2.55%; in assay [4], -4.75%; in assay [5], 6.9%; in assay [6], 15.2%.

(Values after PubChem BioAssay (NCI).)
